Compound activity from PubChem BioAssay.
The list is not random: actives were taken first. Their share in the collection is about 2.5%.
MEKK2wt PB1 HTS: raises or lowers MEK5 binding to wildtype human MEKK2 PB1 domain. Q9Y2U5. bead flow cytometry, Alexa488-MEK5 binding to MEKK2 WT; actives lie on both sides. binding response (% of control), % at 10 µM. 1.1% of 290,000 active. AID 1531; in the data active = binding response below about 67% or above about 130%; inconclusive = no clear call, values can overlap the other calls; inactive = in between
MEKK2mut PB1 HTS: signal of MEK5 binding to mutant human MEKK2 PB1 domain; bead flow cytometry, Alexa488-MEK5 binding to MEKK2 mutant; percent response, % at 10 µM; 0.35% of 290,000 active; AID 1530; in the data active = percent response above about 24%, passing the limit was not always enough
UBC13 inh: human UBC13 polyubiquitination inhibition; UBC13 polyubiquitin chain formation, TR-FRET; inhibition, % at 20 µM; 0.47% of 330,000 active; P61088; AID 485273; in the data active = inhibition above about 45%, passing the limit was not always enough; inconclusive = no clear call, values can overlap the other calls
Target sequence (P61088 whole entry, looked up): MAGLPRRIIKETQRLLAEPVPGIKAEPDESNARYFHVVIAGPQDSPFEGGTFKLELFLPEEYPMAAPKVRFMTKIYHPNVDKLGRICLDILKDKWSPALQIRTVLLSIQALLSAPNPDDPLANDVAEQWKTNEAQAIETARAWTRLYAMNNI
Rce1 inh: yeast Ras-converting enzyme inhibition. Q03530. yeast membranes, quenched prenylated peptide cleavage fluorescence. calls only. 0.27% of 290,000 active. AID 2563;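 active = fall in fluorescence gain of 50% or more versus controls, with final raw signal at or below 3038400; inconclusive = same 50% fall but final raw signal above 3038400; inactive = fall in fluorescence gain under 50%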
MEKK3 PB1 HTS: modulators (inhibitors or enhancers) of MEK5 binding to human MEKK3 PB1 domain; Q99759; bead-based flow cytometry, Alexa488-MEK5 binding to MEKK3; actives lie on both sides; 0 = blocked by unlabeled MEK5, 100 = vehicle; binding response (% of control), % at 10 µM; 1.4% of 290,000 active; AID 1529;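 active = binding response more than 3 SD above or below the average of its plate-row segment, actives on both sides; inconclusive = wells at one plate position flagged as instrument error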;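 note: Alexa488 bead fluorescence after subtracting the streptavidin-only scavenger bead signal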
Casp3 counter: inhibits human caspase-3 in UBC13 counter-screen; shares compounds with UBC13 inh; Recombinant caspase-3, Caspase-Glo 3/7 luminescence, 60 min; inhibition, % at 20 µM; 4% of 1,400 active; AID 488856;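 active = mean inhibition across replicates above about 26%, limit read from the data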
Target sequence (P42574 whole entry, looked up): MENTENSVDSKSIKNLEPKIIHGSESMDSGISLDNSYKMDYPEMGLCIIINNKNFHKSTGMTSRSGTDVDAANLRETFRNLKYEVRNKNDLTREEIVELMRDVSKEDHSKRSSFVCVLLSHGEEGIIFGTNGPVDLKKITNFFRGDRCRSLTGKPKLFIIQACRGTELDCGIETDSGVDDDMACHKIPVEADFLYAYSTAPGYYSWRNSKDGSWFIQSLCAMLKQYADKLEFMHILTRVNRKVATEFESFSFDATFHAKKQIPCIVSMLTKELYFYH
UBC13 conf: confirmation of human UBC13 polyubiquitin inhibitors; UBC13 polyubiquitination, TR-FRET, biochemical; inhibition, % at 10 µM; 68% of 1,400 active; shares compounds with UBC13 inh; in the data active = inhibition above about 45%; inconclusive = no clear call, values can overlap the other calls
Of the large screens only hits and unclear results are named; the others gave an inactive call (follow-up assays come after a bar, where shown).

Cc1cccc(NC(=O)C(=O)NCCCc2ccccc2)c1	none
CCOc1ccc(N2C(=O)CC(NCC#N)C2=O)cc1 (stereo unspecified)	none
C#CCOCCOCCOCCNc1nc(N2CCN(C(=O)CCCCCCCCCCNC(=O)Cn3cc(C[C@@H](C)O)nn3)CC2)nc(N2CCN(C(=O)CCCCCCCCCCNC(=O)[C@@H]([C@H](C)O)n3cc(C)nn3)CC2)n1	none (no result: MEKK2wt PB1 HTS, MEKK2mut PB1 HTS, Rce1 inh, MEKK3 PB1 HTS)
Cn1c(=O)c2c(ncn2Cc2ccc(Cl)cc2)n(C)c1=O	UBC13 inh 56.6 | Casp3 counter inactive | UBC13 conf 53.2
CNC(=O)c1c(NC(=O)c2cccc(N3C(=O)CCC3=O)c2)sc2c1CCC2	UBC13 inh 49.6 | Casp3 counter inactive | UBC13 conf inactive
COc1ccc(S(=O)(=O)N2CCN(c3ccc4nnc(-c5ccccc5)n4n3)CC2)cc1	UBC13 inh 51.2 | Casp3 counter inactive | UBC13 conf inactive
O=C(CCCn1c(=S)[nH]c2ccsc2c1=O)NCCc1ccccc1	UBC13 inh 55.6 | Casp3 counter inactive | UBC13 conf inconclusive
CCCCn1c(N)c(N(CC(C)C)C(=O)C2CCN(S(=O)(=O)c3ccc(C)cc3)CC2)c(=O)[nH]c1=O	none (no result: MEKK2wt PB1 HTS, MEKK2mut PB1 HTS, MEKK3 PB1 HTS)
O=C(NC1(C(F)(F)F)NC(=O)N(C2CCCCC2)C1=O)C1CC1 (stereo unspecified)	none
Cn1nc(N)c2c(-c3ccccc3)c(C#N)c(N)nc21	UBC13 inh 59.4 | Casp3 counter inactive | UBC13 conf 58.9
Cc1nn(-c2ccccc2)c(C)c1/C=N/NC(=O)c1cc(-c2cccs2)[nH]n1	none
Cc1ccnc(NC(=O)c2cccc(OC(F)F)c2)n1	none
CCn1c(=O)cc(SCC(=O)N2CCN(C3CCCCC3)CC2)c2ccccc21	UBC13 inh 79.3 | Casp3 counter inactive | UBC13 conf inconclusive
O=C(C[n+]1cccc(CNC(=O)c2ccc(OC(F)F)cc2)c1)Nc1ccc(SC(F)F)cc1	UBC13 inh 55.0 | Casp3 counter inactive | UBC13 conf 101.5
Cc1ccc(OCCOc2ccc(Br)cc2)c([N+](=O)[O-])n1	none
C#CCOCCOCCOCCNc1nc(N2CCN(C(=O)CCCCCCCCCCNC(=O)Cn3cc(CCCCCN)nn3)CC2)nc(N2CCN(C(=O)CCCCCCCCCCNC(=O)[C@@H]([C@H](C)O)n3cc(C)nn3)CC2)n1	UBC13 inh 116.2 (no result: MEKK2wt PB1 HTS, MEKK2mut PB1 HTS, Rce1 inh, MEKK3 PB1 HTS) | Casp3 counter inactive | UBC13 conf 118.5
O=C(NCCN1CCN(c2ccccc2)CC1)c1ccc2c(c1)[nH]c(=S)n1c3ccccc3nc21	UBC13 inh 46.6 | Casp3 counter inactive | UBC13 conf inconclusive
Cc1[nH]n(-c2nc(-c3ccccc3F)cc(=O)[nH]2)c(=O)c1CCO	none
CCCCCCCCC(=O)N1CCN(c2cc3c(cc2F)c(=O)c(C(=O)O)cn3CC)CC1	UBC13 inh 45.9 | Casp3 counter inactive | UBC13 conf inactive
COc1ccccc1C(CNC(=O)CNC(=O)c1ccccc1Cl)N1CCCC1 (stereo unspecified)	UBC13 inh 51 (no result: MEKK2wt PB1 HTS, MEKK2mut PB1 HTS, Rce1 inh, MEKK3 PB1 HTS) | Casp3 counter inactive | UBC13 conf 62
Cc1c(Br)c([N+](=O)[O-])nn1CCCC(=O)Nc1c(C)n(C)n(-c2ccccc2)c1=O	UBC13 inh 49.2 | Casp3 counter inactive | UBC13 conf inactive
NC(=O)CC(NC(=O)c1cccc(Br)c1)c1ccc(NC2CCCCCCC2)c([N+](=O)[O-])c1 (stereo unspecified)	none
Cc1ccccc1N1CCN(CCCN2C(=O)CC(=C(c3ccccc3)c3ccccc3)C2=O)CC1	none
Cn1nc(N)c2c(-c3ccc(Cl)cc3)c(C#N)c(N)nc21	UBC13 inh 72.3 | Casp3 counter inactive | UBC13 conf 73.0
O=C(NCc1ccccc1)C1Cc2ccccc2CN1C(=O)c1ccco1 (stereo unspecified)	none
CCN1CCN(CCCNC(=O)c2ccc3c(c2)N(Cc2ccccc2)CCS3)CC1	none
CCOc1ccccc1NC(=O)COc1cccnc1[N+](=O)[O-]	UBC13 inh 51 (no result: MEKK2wt PB1 HTS, MEKK2mut PB1 HTS, Rce1 inh, MEKK3 PB1 HTS) | Casp3 counter inactive | UBC13 conf inactive
CCOC(=O)C1=C(COC(=O)CCOc2cc(C)ccc2C)NC(=O)NC1C (stereo unspecified)	none (no result: MEKK2wt PB1 HTS, MEKK2mut PB1 HTS, Rce1 inh, MEKK3 PB1 HTS)
